# Experimental data published in article PMC5540273 (PLoS ONE, 2017).
# Key:
# Conditions in all cases: concentration: 1 μM, replicates: in singlicate; n = 1
# NEK6 = test system: NEK6
# NEK7 = test system: NEK7
# NEK9 = test system: NEK9
# NIK = test system: T1, NIK
# T1 construct: gene MAP3K14
# NIM1 = test system: T2, NIM1
# T2 construct: gene MGC42105
# NLK = test system: NLK
# OSR1 = test system: T3, OSR1
# T3 construct: gene OXSR1
# PAK1 = test system: PAK1
# PAK2 = test system: PAK2
# PAK3 = test system: PAK3
# PAK4 = test system: PAK4
# PAK6 = test system: PAK6
# PAK7 = test system: PAK7
# PCTK1 = test system: T4, PCTK1
# T4 construct: gene CDK16
# PCTK2 = test system: T5, PCTK2
# T5 construct: gene CDK17
# PCTK3 = test system: T6, PCTK3
# T6 construct: gene CDK18
# PDGFRA = test system: PDGFRA
# PDGFRB = test system: PDGFRB
# PDPK1 = test system: PDPK1
# PFTAIRE2 = test system: PFTAIRE2
# 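Note: KINOMEscan kinase panel screen.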
SMILES,%Inh (NEK6),%Inh (NEK7),%Inh (NEK9),%Inh (NIK),%Inh (NIM1),%Inh (NLK),%Inh (OSR1),%Inh (PAK1),%Inh (PAK2),%Inh (PAK3),%Inh (PAK4),%Inh (PAK6),%Inh (PAK7),%Inh (PCTK1),%Inh (PCTK2),%Inh (PCTK3),%Inh (PDGFRA),%Inh (PDGFRB),%Inh (PDPK1),%Inh (PFTAIRE2)
O=C(NCCCN1CCOCC1)c1cccc(Nc2nccc(Nc3ccc(Oc4ccccc4)cc3)n2)c1 [GW663929],15%,28%,28%,3%,28%,27%,0%,9%,15%,0%,9%,7%,12%,0%,22%,12%,46%,99.6%,9%,18%
Nc1nccc(-c2c(-c3ccc(F)cc3)ncn2C2CCN(CC(F)(F)F)CC2)n1 [SB-236560],0%,0%,20%,13%,50%,60%,0%,0%,0%,100%,16%,0%,0%,1%,0%,0%,3%,0%,0%,23%
Fc1ccc(-c2ncn(CCCN3CCOCC3)c2-c2cccnc2)cc1 [SB-211743],0%,0%,0%,41%,0%,3%,0%,15%,23%,0%,7%,0%,0%,0%,0%,0%,0%,0%,1%,0%
NS(=O)(=O)c1cccc(-c2ccc3nccc(-c4cccc(S(N)(=O)=O)c4)c3c2)c1 [GW867253],0%,0%,0%,32%,0%,0%,0%,7%,53%,0%,0%,0%,6%,0%,0%,0%,0%,1%,0%,19%
Cc1nnc(-c2ccc(C)c(-c3ccc(C(=O)Nc4ccc(NS(C)(=O)=O)cc4)cc3)c2)o1 [GW702865],0%,0%,7%,16%,19%,0%,0%,10%,0%,0%,0%,0%,6%,0%,7%,12%,9%,36%,0%,3%
c1ccc(-c2cc(-c3c[nH]nc3-c3ccccn3)ccn2)cc1 [GW576604],0%,0%,17%,24%,20%,44%,0%,16%,13%,16%,0%,0%,0%,0%,0%,36%,0%,17%,0%,16%
COc1ccc(Nc2nccc(N3CCC(NC(=O)Nc4cc(C)ccc4C)C3)n2)cc1 (stereo not drawn) [GSK1379741],0%,0%,9%,7%,7%,35%,1%,7%,0%,0%,0%,0%,0%,3%,9%,6%,0%,2%,0%,13%
CC(C)Oc1ccc2c(-c3ccnc(Nc4ccc(N5CCN(C)CC5)cc4)n3)cnn2n1 [GW696155],99.8%,92.6%,92.9%,21%,75%,47%,87%,83%,53%,28%,47%,56%,44%,99.3%,93.5%,60%,55%,97.2%,27%,34%
COC(=O)Nc1nc2cc(Oc3ccc(NC(=O)Nc4cc(F)ccc4F)cc3)ccc2[nH]1.Cl [GW701424],0%,0%,0%,44%,30%,10%,14%,0%,0%,0%,0%,0%,12%,0%,0%,23%,98.9%,100%,0%,0%
O=C(Nc1cccc(-c2nn3ncccc3c2-c2ccnc(Nc3cccc(C(F)(F)F)c3)n2)c1)c1c(F)cccc1F [GSK299495],0%,0%,0%,0%,25%,70%,23%,0%,0%,10%,0%,0%,0%,6%,0%,23%,0%,99.7%,0%,0%
Cc1c2ccc(N(C)c3ccnc(Nc4cccc(S(N)(=O)=O)c4)n3)cc2nn1Cc1ccccc1.Cl.Cl [GW787226],0%,0%,0%,0%,0%,5%,0%,32%,49%,28%,0%,0%,10%,0%,0%,4%,99.7%,100%,0%,0%
Cn1ccc2ncnc(Oc3ccc(NC(=O)Nc4ccncc4)c(Cl)c3)c21,0%,0%,0%,0%,0%,0%,0%,16%,2%,0%,3%,1%,0%,0%,0%,0%,27%,16%,36%,0%
Cc1cn2c(=O)cc(N3CCOCC3)nc2n1Cc1cccc(Cl)c1Cl [GSK2334006],18%,0%,8%,0%,7%,9%,1%,12%,10%,15%,0%,2%,0%,5%,9%,13%,0%,31%,25%,22%
COc1ccc(CNC(=O)NC2CCN(c3ccnc(Nc4ccc(OC)cc4)n3)C2)cc1 (stereo not drawn) [GSK1379727],0%,0%,6%,17%,33%,24%,0%,0%,0%,0%,0%,0%,1%,0%,0%,4%,0%,20%,0%,7%
Cc1ccc(C(=O)NCC(N)=O)cc1-n1c(C)cc(OCc2ccc(F)cc2F)c(Br)c1=O,4%,12%,4%,0%,0%,14%,0%,16%,14%,37%,13%,12%,5%,0%,2%,22%,0%,9%,15%,10%
